# From publication PMC4878873
# Molecular target: COP9 signalosome complex subunit 4 (UniProt Q9BT78)
# Test: cross-link between two proteins; cross-linking mass spectrometry
# Sequence of E3 ubiquitin-protein ligase RBX1, P62877 (P62877 whole entry): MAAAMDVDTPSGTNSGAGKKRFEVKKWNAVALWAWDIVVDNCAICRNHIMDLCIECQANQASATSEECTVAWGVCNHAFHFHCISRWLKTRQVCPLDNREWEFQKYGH
substance,measurement,value
"E3 ubiquitin-protein ligase RBX1, P62877",listed as a hit,yes
